# Values without a mark were called inactive. Results filed as inconclusive are left out. Activity calls are given as the source filed them. Unless noted, calls come from the whole dose curve; as a rule, active = well fitted curve in either direction with a large enough effect (not every such curve was filed as active); inconclusive = small, poorly fitted or top-dose-only effect, or another doubt; inactive = flat fitted curve, though single readings scatter.
# Assays:
# [1] = molecular target: Lysosomal acid glucosylceramidase (Homo sapiens) (UniProt P04062); test: Glucocerebrosidase-p2 (AID 348; in the data active = potency below about 10 µM; note: potency is the fitted concentration of half-maximal effect); settings: purified GBA, blue fluorogenic substrate, 40 min
# Sequence of Lysosomal acid glucosylceramidase (Homo sapiens) (P04062 whole entry, looked up): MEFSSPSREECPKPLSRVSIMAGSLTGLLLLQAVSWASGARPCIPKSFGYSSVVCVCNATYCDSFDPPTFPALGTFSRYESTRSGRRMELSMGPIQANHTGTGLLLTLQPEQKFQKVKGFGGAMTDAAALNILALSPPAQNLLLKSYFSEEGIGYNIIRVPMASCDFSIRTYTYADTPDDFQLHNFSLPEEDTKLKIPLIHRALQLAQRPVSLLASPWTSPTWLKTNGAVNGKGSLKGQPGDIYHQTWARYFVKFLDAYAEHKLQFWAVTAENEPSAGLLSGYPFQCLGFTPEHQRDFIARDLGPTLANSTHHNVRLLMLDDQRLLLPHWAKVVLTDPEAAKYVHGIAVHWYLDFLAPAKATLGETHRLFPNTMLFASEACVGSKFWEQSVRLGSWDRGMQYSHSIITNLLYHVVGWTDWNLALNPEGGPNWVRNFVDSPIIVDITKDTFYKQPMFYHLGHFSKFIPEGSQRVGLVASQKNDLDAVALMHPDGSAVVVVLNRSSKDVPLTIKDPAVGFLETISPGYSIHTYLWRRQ
# Procedure, shortened: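 Compounds titrated from 0.6 nM upwards against 0.2 nM enzyme in pH 5.9 citric acid/KH2PO4, taurocholate, tween-20; blue fluorogenic substrate 80 uM, 40 min room temperature, stopped and read Ex 365/Em 440 for AC50.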
# [2] = AP1 Signaling Pathway (AID 357); settings: ME-180 AP-1-bla reporter, EGF-induced, beta-lactamase ratio, 5 h; at 7.69 µM (top of the series) unless noted;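 note: ME-180 reporter cells stimulated with EGF at its EC50 level; % is set by controls: 0 for no effect and ±100 for the full control effect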
# Procedure, shortened: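 Modulation of EGF-driven AP-1 transcription was assessed with a beta-lactamase reporter in ME-180 cells. Compound and EC50 EGF were co-incubated 5 hours at 37 °C before 2.5-hour CCF4 loading at room temperature and dual-emission reading.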
# [3] = molecular target: Cytochrome P450 1A2 (Homo sapiens) (UniProt P05177); test: p450-cyp1a2 (AID 410; calls by dose curve; note: potency is the fitted concentration of half-maximal effect); settings: recombinant CYP1A2, luciferin-ME demethylation, luminescence; series mostly up to 57 µM
# Sequence of Cytochrome P450 1A2 (Homo sapiens) (P05177 whole entry, looked up): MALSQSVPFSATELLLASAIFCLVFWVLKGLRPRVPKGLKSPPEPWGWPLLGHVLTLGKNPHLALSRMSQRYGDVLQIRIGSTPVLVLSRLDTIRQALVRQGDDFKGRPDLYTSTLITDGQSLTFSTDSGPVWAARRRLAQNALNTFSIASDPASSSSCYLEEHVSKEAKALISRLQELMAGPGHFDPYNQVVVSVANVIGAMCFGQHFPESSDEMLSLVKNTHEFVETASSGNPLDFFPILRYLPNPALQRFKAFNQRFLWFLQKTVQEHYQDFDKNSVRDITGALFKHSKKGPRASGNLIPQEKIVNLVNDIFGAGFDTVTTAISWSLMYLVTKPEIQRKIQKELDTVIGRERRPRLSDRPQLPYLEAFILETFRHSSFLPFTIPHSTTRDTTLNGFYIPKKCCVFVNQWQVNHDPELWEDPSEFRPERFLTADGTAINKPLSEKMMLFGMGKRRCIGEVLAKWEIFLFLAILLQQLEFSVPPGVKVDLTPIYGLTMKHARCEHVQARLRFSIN
# Procedure, shortened: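 Human CYP1A2 (20nM) demethylated Luciferin-ME at its Km (100uM) in 100mM KPO4. After 10 min compound preincubation, NADPH regeneration ran the reaction 60 min at room temperature. Luciferin was read by luminescence, normalized to 57 uM furafylline.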
# [4] = NFAT Signaling Pathway (AID 444); settings: Jurkat NFAT-bla M1, carbachol, beta-lactamase ratio, 5 h; at 7.69 µM (top of the series) unless noted;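 note: carbachol stimulus at about its EC50 of 1 µM final; % is set by controls: 0 for no effect and ±100 for the full control effect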
# Procedure, shortened: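 Read-out: CCF4 FRET ratio (460 nm/530 nm) after 1 h RT dye loading, used for %activity and AC50 from titration series. Cells: Jurkat NFAT-β-lactamase/M1 line, treated with compound plus 1 uM carbachol for 5 h, 37 °C.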
# [5] = Stat Signaling Pathway (AID 446); settings: ME-180 SIE beta-lactamase reporter, IL-6 stimulated, 5 h; at 7.69 µM (top of the series) unless noted;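 note: ME-180 cervical cancer cells given 40 pM IL-6 alongside compound; SIE-controlled beta-lactamase reporter measured as 460/530 nm FRET emission ratio; % is set by controls: 0 for no effect and ±100 for the full control effect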
# Procedure, shortened: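 ME-180 SIE-bla cells; overnight plating; cpd + IL-6 40 pM, 5 h, 37 C; LiveBLAzer 2.5 h RT; 460/530 nm emission ratio. Normalized to 300 pM IL-6 and 125 nM JAK inhibitor controls.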
# [6] = molecular target: Glucocorticoid receptor (Homo sapiens) (UniProt P04150); test: GR-GFP Redistribution (AID 450;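 active = compounds whose dose series gives a full or clear partial fitted curve of increased nuclear translocation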; note: potency is the fitted concentration of half-maximal effect); settings: U2OS GR-GFP nuclear translocation, laser cytometry, 2 h
# Sequence of Glucocorticoid receptor (Homo sapiens) (P04150 whole entry, looked up, the tested form may be a part): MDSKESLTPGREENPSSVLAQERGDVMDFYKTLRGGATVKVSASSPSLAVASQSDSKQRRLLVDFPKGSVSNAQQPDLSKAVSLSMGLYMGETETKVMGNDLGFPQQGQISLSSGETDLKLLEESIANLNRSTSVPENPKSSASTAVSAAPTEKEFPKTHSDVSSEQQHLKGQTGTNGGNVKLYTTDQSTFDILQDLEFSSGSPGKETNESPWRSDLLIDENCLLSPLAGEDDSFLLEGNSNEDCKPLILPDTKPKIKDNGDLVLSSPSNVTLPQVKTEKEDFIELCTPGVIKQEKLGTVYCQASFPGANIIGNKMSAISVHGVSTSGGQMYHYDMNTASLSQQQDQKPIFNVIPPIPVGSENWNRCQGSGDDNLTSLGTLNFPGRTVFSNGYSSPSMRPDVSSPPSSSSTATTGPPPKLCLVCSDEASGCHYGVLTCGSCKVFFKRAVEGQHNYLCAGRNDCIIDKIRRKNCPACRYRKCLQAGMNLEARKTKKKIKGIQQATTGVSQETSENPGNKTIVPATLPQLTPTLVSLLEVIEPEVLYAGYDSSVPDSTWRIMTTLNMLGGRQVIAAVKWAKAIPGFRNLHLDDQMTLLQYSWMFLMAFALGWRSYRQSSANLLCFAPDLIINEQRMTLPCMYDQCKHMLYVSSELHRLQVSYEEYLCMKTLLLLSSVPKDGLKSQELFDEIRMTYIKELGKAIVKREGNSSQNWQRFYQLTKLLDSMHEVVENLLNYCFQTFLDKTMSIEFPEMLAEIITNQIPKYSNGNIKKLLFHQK
# [7] = molecular target: Glucocorticoid receptor (Homo sapiens) (UniProt P04150); test: GR-EFC Redistribution (AID 451; calls by dose curve; note: potency is the fitted concentration of half-maximal effect); settings: CHO-K1 GR-EFC translocation, beta-gal luminescence, 2 h
# Procedure, shortened: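 Translocation of GR-ED fusion to nuclear EA restores b-gal, read by luminescence after 1 h room-temperature detection. Engineered CHO-K1 biosensor cells, 1,000/well, exposed 2 h at 37 C to titrations up to 46 uM final.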
# [8] = molecular target: Mitogen-activated protein kinase 10 (Mus musculus) (UniProt Q61831); test: JNK3 AlphaScreen Assay (AID 530); settings: JNK3 lysate, c-Jun phosphorylation; series mostly up to 57.1 µM;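 note: kinase came from lysate of stimulated human HepG2 cells; signal reports phosphorylation of biotinylated GST-cJun 1-79 at Ser73 with 10 µM ATP; % is set by controls: 0 for no effect and ±100 for the full control effect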
# Procedure, shortened: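 Room-temperature AlphaScreen kinase assay; pre-activated HepG2 lysate as JNK3 source, biotin-GST-cJun(1-79) substrate, 10 uM ATP, compound 15 min preincubation.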
# [9] = molecular target: 3',5'-cyclic-AMP phosphodiesterase 4B (Homo sapiens) (UniProt Q07343); test: qHTS Assay for Inhibitors of PDE-IV (AID 607; active = well fitted activation curve with a large enough effect in the main read-out, with a control signal flat, not every such curve was filed as active; note: % of control where 0% means no effect); settings: HEK293 ACTOne CNG channel cells, membrane potential fluorescence; series mostly up to 22.9 µM
# Sequence of 3',5'-cyclic-AMP phosphodiesterase 4B (Homo sapiens) (Q07343 whole entry, looked up): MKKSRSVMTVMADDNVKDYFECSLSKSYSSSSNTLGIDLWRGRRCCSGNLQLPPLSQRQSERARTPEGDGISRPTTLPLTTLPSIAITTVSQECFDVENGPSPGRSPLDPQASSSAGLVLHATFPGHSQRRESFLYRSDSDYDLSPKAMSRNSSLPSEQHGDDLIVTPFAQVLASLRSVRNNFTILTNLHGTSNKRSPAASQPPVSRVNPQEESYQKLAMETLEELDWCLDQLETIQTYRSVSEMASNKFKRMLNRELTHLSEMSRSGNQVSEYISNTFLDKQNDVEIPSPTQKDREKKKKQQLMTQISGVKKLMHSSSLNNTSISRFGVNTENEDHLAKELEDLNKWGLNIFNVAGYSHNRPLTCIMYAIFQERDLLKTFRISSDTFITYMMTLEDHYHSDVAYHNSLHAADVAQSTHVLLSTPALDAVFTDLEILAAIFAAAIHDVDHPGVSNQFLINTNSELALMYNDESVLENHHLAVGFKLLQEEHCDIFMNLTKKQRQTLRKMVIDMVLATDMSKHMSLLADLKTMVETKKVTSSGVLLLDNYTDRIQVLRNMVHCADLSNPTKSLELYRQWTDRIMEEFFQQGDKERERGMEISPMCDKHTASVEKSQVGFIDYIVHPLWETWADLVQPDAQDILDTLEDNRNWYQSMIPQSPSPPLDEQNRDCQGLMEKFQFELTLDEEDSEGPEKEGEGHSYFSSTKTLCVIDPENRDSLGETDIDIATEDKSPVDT
# Procedure, shortened: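 ACTOne HEK293 cells carry a modified cAMP-gated CNG channel and express endogenous PDE4; plated 1000 cells/well, compounds up to 22.9 uM final. Membrane-potential dye fluorescence (ex 535/em 590) was read; parental cells received 10 uM forskolin + 100 uM RO 20-1724.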
# [10] = molecular target: Cytochrome P450 3A4 (Homo sapiens) (UniProt P08684); test: qHTS Assay for Inhibitors and Substrates of Cytochrome P450 3A4 (AID 884; active = well fitted curve in the direction sought with a large enough effect; an effect the other way counts as inactive or inconclusive; note: potency is the fitted concentration of half-maximal effect; nearly all actives have a fitted effect of over 50% in size); settings: recombinant CYP3A4, Luciferin-PPXE luminescence; series mostly up to 57.1 µM
# Sequence of Cytochrome P450 3A4 (Homo sapiens) (P08684 whole entry, looked up): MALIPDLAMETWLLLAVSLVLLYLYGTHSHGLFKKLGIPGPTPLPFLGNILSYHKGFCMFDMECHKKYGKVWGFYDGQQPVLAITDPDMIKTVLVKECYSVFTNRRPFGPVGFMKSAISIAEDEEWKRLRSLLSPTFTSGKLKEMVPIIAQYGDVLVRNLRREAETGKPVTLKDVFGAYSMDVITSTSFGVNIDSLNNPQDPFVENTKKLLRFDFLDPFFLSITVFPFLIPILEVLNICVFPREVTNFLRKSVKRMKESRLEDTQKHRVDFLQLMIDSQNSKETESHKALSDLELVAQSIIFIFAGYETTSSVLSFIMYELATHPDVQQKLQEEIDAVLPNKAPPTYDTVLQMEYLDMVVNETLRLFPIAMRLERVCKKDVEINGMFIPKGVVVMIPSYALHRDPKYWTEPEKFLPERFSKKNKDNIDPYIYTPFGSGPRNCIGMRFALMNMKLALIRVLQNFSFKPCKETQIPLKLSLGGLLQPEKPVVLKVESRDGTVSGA
# Procedure, shortened: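 20 nM human CYP3A4 with 25 uM Luciferin-PPXE (at KM) in 200 mM KPO4, preincubated 10 min with compound; NADPH regeneration started a 60 min RT reaction. Luciferin detected by luminescence, normalized to 57 uM ketoconazole as full inhibition.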
# [11] = molecular target: Cytochrome P450 3A4 (Homo sapiens) (UniProt P08684); test: qHTS Assay for Activators of Cytochrome P450 3A4 (AID 885; active = well fitted curve in the direction sought with a large enough effect; an effect the other way counts as inactive or inconclusive; note: nearly all actives have a fitted effect of over 65% in size); settings: recombinant CYP3A4, Luciferin-PPXE luminescence, 60 min; series mostly up to 57.1 µM
# Procedure, shortened: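 20nM CYP3A4 + 25uM Luciferin-PPXE (=KM), 200mM KPO4; cpd 10 min RT; NADPH regen, 60 min RT; stop w/ detection buffer, 20 min; luminescence. Normalized to 57 uM ketoconazole.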
# [12] = molecular target: Cytochrome P450 2D6 (Homo sapiens) (UniProt P10635); test: qHTS Assay for Inhibitors and Substrates of Cytochrome P450 2D6 (AID 891; active = well fitted curve in the direction sought with a large enough effect; an effect the other way counts as inactive or inconclusive; note: potency is the fitted concentration of half-maximal effect; nearly all actives have a fitted effect of over 60% in size); settings: recombinant CYP2D6, luciferin-ME EGE luminescence; series mostly up to 57.1 µM
# Sequence of Cytochrome P450 2D6 (Homo sapiens) (P10635 whole entry, looked up): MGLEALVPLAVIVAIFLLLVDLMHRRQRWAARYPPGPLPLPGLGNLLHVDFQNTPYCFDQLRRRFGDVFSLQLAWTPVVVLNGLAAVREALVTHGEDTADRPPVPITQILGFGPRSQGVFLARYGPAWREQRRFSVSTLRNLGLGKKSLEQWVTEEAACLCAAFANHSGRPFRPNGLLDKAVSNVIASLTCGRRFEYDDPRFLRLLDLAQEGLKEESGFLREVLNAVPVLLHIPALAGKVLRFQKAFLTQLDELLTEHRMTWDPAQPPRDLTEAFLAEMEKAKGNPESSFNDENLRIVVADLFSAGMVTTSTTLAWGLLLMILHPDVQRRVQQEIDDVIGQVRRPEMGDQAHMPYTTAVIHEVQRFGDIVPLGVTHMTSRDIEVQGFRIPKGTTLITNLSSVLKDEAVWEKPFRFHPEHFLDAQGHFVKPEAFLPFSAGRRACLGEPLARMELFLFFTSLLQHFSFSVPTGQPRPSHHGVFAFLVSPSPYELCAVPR
# Procedure, shortened: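 Human CYP2D6 (5 nM) with 30 uM Luciferin-ME EGE (at Km) in 100 mM KPO4, compound preincubated 10 min, then NADPH regeneration system for 60 min at room temperature. Luciferin read by luminescence; normalized to 1.43 uM quinidine.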
# [13] = molecular target: Cytochrome P450 2C19 (Homo sapiens) (UniProt P33261); test: qHTS Assay for Inhibitors and Substrates of Cytochrome P450 2C19 (AID 899; active = well fitted curve in the direction sought with a large enough effect; an effect the other way counts as inactive or inconclusive; note: potency is the fitted concentration of half-maximal effect; nearly all actives have a fitted effect of over 60% in size); settings: recombinant CYP2C19, luciferin-H EGE luminescence; series mostly up to 57.1 µM
# Sequence of Cytochrome P450 2C19 (Homo sapiens) (P33261 whole entry, looked up): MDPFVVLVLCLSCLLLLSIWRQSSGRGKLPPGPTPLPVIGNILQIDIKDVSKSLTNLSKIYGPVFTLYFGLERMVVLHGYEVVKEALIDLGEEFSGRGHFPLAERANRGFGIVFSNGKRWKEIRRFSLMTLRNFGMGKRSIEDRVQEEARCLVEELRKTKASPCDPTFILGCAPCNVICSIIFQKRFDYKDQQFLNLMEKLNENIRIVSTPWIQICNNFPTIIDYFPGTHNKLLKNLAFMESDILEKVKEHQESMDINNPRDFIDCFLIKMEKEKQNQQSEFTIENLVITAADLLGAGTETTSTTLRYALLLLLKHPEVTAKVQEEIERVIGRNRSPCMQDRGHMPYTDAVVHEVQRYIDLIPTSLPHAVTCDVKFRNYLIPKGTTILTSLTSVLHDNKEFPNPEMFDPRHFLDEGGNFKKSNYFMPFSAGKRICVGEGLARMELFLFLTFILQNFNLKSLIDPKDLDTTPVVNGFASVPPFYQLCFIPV
# Procedure, shortened: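 Reactions contain 5nM enzyme, 10uM Luciferin-H EGE (KM) and 50mM KPO4; compound preincubates 10 min at 37C, NADPH regeneration starts turnover for 60 min. Luminescence after detection reagent gives activity.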
# [14] = Confirmation and Secondary Assay for Modulators of Hemoglobin Beta Chain Splicing at IVS2 654 locus (AID 910; active = well fitted curve in the direction sought with a large enough effect; an effect the other way counts as inactive or inconclusive;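 note: HeLa cells stably carrying EGFP split by mutant beta-globin IVS2-654 intron; per-well total GFP intensity by laser scanning cytometry after 2-day treatment; % of control where 0% means no effect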); settings: HeLa EGFP-654 splicing reporter, GFP fluorescence, 48 h; series mostly up to 38.3 µM
# Procedure, shortened: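 Readout: per-well total peak green fluorescence (488 nm ex, 500–520 nm em) from objects 5–250 µm, reflecting correct splicing of an EGFP-654 reporter. Compounds were applied for 2 days at 37 °C to overnight-plated HeLa EGFP-654 cells; controls were DMSO and 500 nM IVS2-654 PNA.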
# [15] = Confirmation and Secondary Assay for Modulators of Hemoglobin Beta Chain Splicing at IVS2 705 locus (AID 930; active = well fitted curve in the direction sought with a large enough effect; an effect the other way counts as inactive or inconclusive;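 note: HeLa cells stably expressing the EGFP-705 splicing reporter; GFP fluorescence per well restored by corrected splicing of the IVS2-705 intron in EGFP; % of control where 0% means no effect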); settings: HeLa EGFP-705 splicing reporter, GFP fluorescence, 48 h; series mostly up to 38.3 µM
# Procedure, shortened: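 Secondary splice-site specificity test uses HeLa expressing CMV-driven EGFP interrupted by IVS2-705; cells were treated 2 days at 37C with 500 nM antisense PNA as positive control.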
# [16] = molecular target: Ubiquitin carboxyl-terminal hydrolase 1 (Homo sapiens) (UniProt O94782); test: Inhibitors of USP1/UAF1: Pilot qHTS (AID 504865; active = well fitted curve in the direction sought with a large enough effect; an effect the other way counts as inactive or inconclusive; note: nearly all actives have a fitted effect of over 35% in size; note: potency is the fitted concentration of half-maximal effect); settings: purified USP1/UAF1, Ub-rhodamine cleavage fluorescence; series mostly up to 54.9 µM
# Sequence of Ubiquitin carboxyl-terminal hydrolase 1 (Homo sapiens) (O94782 whole entry, looked up): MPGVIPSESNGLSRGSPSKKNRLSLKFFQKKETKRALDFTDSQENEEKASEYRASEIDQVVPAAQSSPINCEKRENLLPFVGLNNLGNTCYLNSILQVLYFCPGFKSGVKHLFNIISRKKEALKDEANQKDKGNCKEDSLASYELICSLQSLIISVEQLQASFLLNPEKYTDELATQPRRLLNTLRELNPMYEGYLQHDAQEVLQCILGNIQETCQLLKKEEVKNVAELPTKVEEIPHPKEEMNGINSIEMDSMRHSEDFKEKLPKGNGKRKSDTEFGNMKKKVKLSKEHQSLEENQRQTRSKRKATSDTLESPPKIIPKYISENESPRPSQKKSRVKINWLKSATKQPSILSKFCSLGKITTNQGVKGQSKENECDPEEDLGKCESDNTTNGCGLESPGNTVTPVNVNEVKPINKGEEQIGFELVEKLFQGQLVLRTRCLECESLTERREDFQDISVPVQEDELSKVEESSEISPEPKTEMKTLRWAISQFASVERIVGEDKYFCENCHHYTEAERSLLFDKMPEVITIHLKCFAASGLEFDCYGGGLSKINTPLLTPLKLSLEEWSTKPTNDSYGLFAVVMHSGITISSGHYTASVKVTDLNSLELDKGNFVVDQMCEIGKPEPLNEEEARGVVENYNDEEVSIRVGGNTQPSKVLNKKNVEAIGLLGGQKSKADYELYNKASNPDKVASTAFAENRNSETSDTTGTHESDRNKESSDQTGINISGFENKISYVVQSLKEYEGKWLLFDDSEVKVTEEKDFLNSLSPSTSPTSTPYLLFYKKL
# Procedure, shortened: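 In 50mM HEPES pH 7.8 containing 0.5mM EDTA, 1mM TCEP, 0.1 mg/ml BSA and 0.01% Tween-20, 1nM USP1/UAF1 is exposed to compound for 15 min, then Ub-Rho (150nM final) is added and fluorescence is read over time.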
# [17] = Primary qHTS for small molecule stabilizers of the endoplasmic reticulum resident proteome: Secreted ER Calcium Modulated Protein (SERCaMP) assay (AID 1508630; active = well fitted curve in the direction sought with a large enough effect; an effect the other way counts as inactive or inconclusive; note: % is set by controls: 0 for no effect and ±100 for the full control effect); settings: SH-SY5Y GLuc-SERCaMP (Gaussia luciferase released on ER calcium loss) secretion, thapsigargin, luminescence; series mostly up to 38.4 µM
# Procedure, shortened: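 GLuc-SERCaMP-expressing SH-SY5Y cells, pretreated 16 h with compound, are challenged with thapsigargin to empty ER calcium stores; after 4 h, coelenterazine is added directly to the medium and luminescence is imaged.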
# [18] = molecular target: Cytochrome P450 2C9 (Homo sapiens) (UniProt P11712); test: qHTS Assay for Inhibitors and Substrates of Cytochrome P450 2C9 (AID 883; active = well fitted curve in the direction sought with a large enough effect; an effect the other way counts as inactive or inconclusive; note: potency is the fitted concentration of half-maximal effect; nearly all actives have a fitted effect of over 60% in size); settings: recombinant CYP2C9, luciferin-H luminescence, 60 min; series mostly up to 57.1 µM
# Procedure, shortened: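 Turnover of Luciferin-H (100uM, KM) by 10nM human CYP2C9 was measured over 60 min at 37C with NADPH regeneration; inhibitors and some substrates reduce luminescence. Data normalized to sulphaphenazole 57uM.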
# [19] = qHTS Assay for Identification of Small Molecule Agonists for Hypoxia Response Element Signaling Pathway (AID 914; active = well fitted activation curve with a large enough effect in the signal ratio, with a control signal flat, not every such curve was filed as active; the % refers to the signal ratio; note: % of control where 0% means no effect); settings: ME-180 (cervical carcinoma) HRE-bla reporter, beta-lactamase ratio, CoCl2, 17 h; activation: stronger effect = higher value
# Procedure, shortened: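 qHTS titration; ME-180 HRE-bla cells; EC50 CoCl2 co-treatment, 17 h at 37 degrees Celsius; CCF4 dye, ex 405nm, em 460nm and 530nm; %Activity from ratio; AC50.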
# [20] = molecular target: Dual specificity protein kinase CLK4 (Homo sapiens) (UniProt Q9HAZ1); test: qHTS Assay for Inhibitors of CDC-like Kinase 4 (ADP-FP Assay) (AID 1795; active = well fitted curve in the direction sought with a large enough effect; an effect the other way counts as inactive or inconclusive;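 note: recombinant human CLK4 phosphorylating RS repeat peptide at 1 µM ATP; % is set by controls: 0 for no effect and ±100 for the full control effect; nearly all actives have a fitted effect of over 60% in size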); settings: Transcreener ADP fluorescence polarization; series mostly up to 50 µM
# Procedure, shortened: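 Clk4 6.25 nM; RS peptide 100 uM; ATP 1 uM; 25 mM Tris pH 7.5, 10 mM MgCl2; 1 h reaction. ADP detected via antibody/orange tracer FP displacement; TG003 positive control.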
Structure (SMILES),Potency [1],"activity change, negative = inhibition [2] [%]",Potency [3],"activity change, negative = inhibition [4] [%]","activity, negative = inhibition [5] [%]",Potency [6] [µM],Potency [7] [µM],Potency [8],Potency [9],Potency [10],Potency [11],Potency [12],Potency [13],Potency [14],outcome [15],Potency [16],outcome [17],Potency [18],activation [19] [%],Potency [20]
c1ncc(-c2ccc3c(c2)OCO3)c(NCCc2cnc[nH]2)n1,> 11.4 µM,-17.2,0.398 µM (active),1.1,-11.2,> 46,> 46,inactive,inactive,0.794 µM (active),inactive,2.51 µM (active),0.0398 µM (active),inactive,inactive,inactive,inactive,,,
Fc1ccc(Nc2nc(-c3ccoc3)nc3ccccc23)cc1,7.43 µM (active),11.4,0.316 µM (active),-21.4,4.98,> 46,> 46,inactive,,3.98 µM (active),inactive,,,,,inactive,inactive,,,
Cc1cnc(CNc2ncnc3ccc(-c4ccc(C(=O)N(C)C)cc4)cc23)cn1,> 11.4 µM,-13.6,15.8 µM (active),9.3,-5.52,> 46,> 46,inactive,inactive,,,,,,,inactive,inactive,,,
COc1ccc2[nH]cc(CCNc3ncncc3-c3ccc(C(=O)N(C)C)cc3)c2c1,,-13.2,20 µM (active),5.64,4.62,> 46,> 46,inactive,,,inactive,,,,,inactive,inactive,0.398 µM (active),11.5,inactive
Cc1noc(C)c1-c1nccc(NCc2ccccc2)n1,> 2.29 µM,0.193,0.794 µM (active),-7.38,-0.39,> 46,> 46,inactive,inactive,5.01 µM (active),inactive,,,,,25.1 µM (active),inactive,,,
CCC(=O)O[C@@H]1CC(=O)O[C@H](C)C/C=C/C=C/[C@@H](O)[C@H](C)C[C@H](CC=O)[C@H](OC2O[C@H](C)[C@@H](O[C@H]3C[C@@](C)(O)[C@@H](OC(=O)CC)[C@H](C)O3)[C@H](N(C)C)[C@H]2O)[C@H]1OC (some centres undefined),,,,,,,,,,,,,,,,,inactive,,,
Cc1nc2cncnc2n(-c2ccccc2)c1=O,> 11.4 µM,-11.8,10 µM (active),-0.117,-12.5,> 9.22,> 46,inactive,inactive,,inactive,,,,,,inactive,,,
COc1ccc(Oc2ncc3nc(C)c(=O)n(C)c3n2)cc1,> 11.4 µM,14.2,12.6 µM (active),-1.39,-6.21,> 9.22,> 46,inactive,inactive,,inactive,,,,,,inactive,,,
Cc1nc2cnc(Oc3ccccc3)nc2n(CCC#N)c1=O,> 11.4 µM,-21.9,20 µM (active),-8.6,-6.56,> 9.22,> 46,inactive,inactive,,inactive,,,,,,inactive,,,
FC(F)(F)c1ccccc1-c1cncnc1NCCc1cnc[nH]1,> 11.4 µM,-1.69,6.31 µM (active),-20,-1.23,> 46,> 46,inactive,,,,,,inactive,inactive,inactive,inactive,,,
COc1ccc(Oc2ncc3ncc(=O)n(Cc4cccs4)c3n2)cc1,> 11.4 µM,-29.2,10 µM (active),-6.6,-28.6,> 9.22,> 46,inactive,inactive,3.16 µM (active),inactive,,,,,,inactive,,,
O=c1c(-c2ccccc2)nc2cncnc2n1C1CC1,> 11.4 µM,-14.9,2 µM (active),6.76,8.37,> 9.22,> 46,inactive,,,,,,,,,inactive,,,
O=c1c(-c2cccc(F)c2)nc2cncnc2n1C1CC1,> 11.4 µM,-9.05,1.58 µM (active),-1.62,1.43,> 9.22,> 46,inactive,inactive,,inactive,,,,,,inactive,,,
